In ChEMBL document CHEMBL3988442, “University of Dundee, Small-Polar-MMV Screening Library” (2021) one finds Percent Effect data, which are given here for 11 compounds.

SMILES strings stand for the structures. For some of these results: Results with a measured potency or affinity are listed apart.

Parameters in all cases: scale not given: direction of the effect not stated beside the values
Assay [1] has as its target Protein translocase subunit SecA (Escherichia coli (strain K12)) (UniProt P10408). In words: Assay to Identify E. coli SecA ATPase Inhibitors. Type of assay: functional. The settings on record: 30 µM.
Assay [2] has as its target T1, Ubiquitin-activating enzyme e1, putative (Leishmania donovani (strain BPK282A1)) (UniProt E9BSI1).
T1 sequence (whole entry): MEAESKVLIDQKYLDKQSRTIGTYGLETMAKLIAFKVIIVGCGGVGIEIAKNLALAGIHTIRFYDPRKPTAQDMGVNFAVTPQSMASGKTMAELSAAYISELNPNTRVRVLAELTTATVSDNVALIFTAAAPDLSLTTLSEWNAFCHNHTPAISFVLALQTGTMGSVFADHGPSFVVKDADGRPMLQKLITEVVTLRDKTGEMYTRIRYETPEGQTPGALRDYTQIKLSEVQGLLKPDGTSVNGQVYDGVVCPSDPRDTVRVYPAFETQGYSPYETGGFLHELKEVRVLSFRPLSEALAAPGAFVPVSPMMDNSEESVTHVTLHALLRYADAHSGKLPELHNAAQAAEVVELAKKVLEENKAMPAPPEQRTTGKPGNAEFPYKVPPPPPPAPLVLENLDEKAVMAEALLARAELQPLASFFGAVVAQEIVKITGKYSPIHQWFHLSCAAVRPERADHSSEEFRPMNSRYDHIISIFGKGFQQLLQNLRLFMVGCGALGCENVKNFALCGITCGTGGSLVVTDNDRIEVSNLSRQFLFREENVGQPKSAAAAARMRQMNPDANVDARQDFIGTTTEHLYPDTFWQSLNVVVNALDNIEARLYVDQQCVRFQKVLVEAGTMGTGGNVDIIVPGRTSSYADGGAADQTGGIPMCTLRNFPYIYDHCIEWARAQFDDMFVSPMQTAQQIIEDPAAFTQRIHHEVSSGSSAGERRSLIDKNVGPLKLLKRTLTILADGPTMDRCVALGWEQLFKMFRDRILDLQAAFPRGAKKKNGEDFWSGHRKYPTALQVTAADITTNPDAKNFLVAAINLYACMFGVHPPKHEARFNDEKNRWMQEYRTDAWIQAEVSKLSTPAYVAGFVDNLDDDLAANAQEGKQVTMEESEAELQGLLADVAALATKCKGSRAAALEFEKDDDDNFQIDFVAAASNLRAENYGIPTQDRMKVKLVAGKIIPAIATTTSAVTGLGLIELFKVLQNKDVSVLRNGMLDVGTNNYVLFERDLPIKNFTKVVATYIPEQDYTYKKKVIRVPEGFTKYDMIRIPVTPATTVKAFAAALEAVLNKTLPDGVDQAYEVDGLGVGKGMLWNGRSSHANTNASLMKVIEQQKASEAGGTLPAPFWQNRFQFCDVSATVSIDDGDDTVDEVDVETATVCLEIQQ
As to the kind of experiment: Leishmania donovani Ubiquitin Activating Enzyme (LdE1). Type of assay: functional. The settings on record: 30 µM.

Assay [3] deals with AMP-activated protein kinase, AMPK (Homo sapiens) (UniProt P54646+O43741+P54619+Q9UGJ0+Q9Y478+Q13131+Q9UGI9). As to the kind of experiment: AMP-dependent Kinase enzyme assay. An in vitro enzyme assay that detects ADP turnover that is directly proportional to AMPK activity. This uses naive AMPK that is activated during the assay with MK-8722. Type of assay: functional. The settings on record: 30 µM.

In assay [4] the target is Sialic acid-binding Ig-like lectin 9 (Homo sapiens) (UniProt Q9Y336). In words: Hs-Siglec9 ALPHAscreen SOP 20170721. To be noted: 10 µM. Background: Bead proximity is the source of the signal in Alpha formats.
Another assay has as its system Trypanosoma cruzi. As to the kind of experiment: Trypanosoma cruzi phosphomannomutase and mannose-1-phosphate guanylyltransferase assay. Type of assay: functional. The settings on record: 10 µM.
Assay [5] concerns the target T2, Arginase-2, mitochondrial (Homo sapiens) (UniProt P78540).
T2 sequence (whole entry): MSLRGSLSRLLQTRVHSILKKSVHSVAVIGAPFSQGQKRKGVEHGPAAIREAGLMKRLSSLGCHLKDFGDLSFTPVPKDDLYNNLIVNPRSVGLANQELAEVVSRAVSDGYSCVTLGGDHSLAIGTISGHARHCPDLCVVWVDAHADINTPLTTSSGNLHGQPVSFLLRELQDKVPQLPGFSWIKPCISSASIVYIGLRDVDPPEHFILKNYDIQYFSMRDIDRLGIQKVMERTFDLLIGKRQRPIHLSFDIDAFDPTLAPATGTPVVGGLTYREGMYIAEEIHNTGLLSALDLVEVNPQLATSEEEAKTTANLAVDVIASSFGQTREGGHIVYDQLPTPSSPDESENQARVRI
In words: in vitro enzyme assay to detect the production of urea directly proportional to the activity of Arginase II. Note: in the data most compounds retested in dose-response had high values. It counts as functional. The settings on record: 33.3 µM.

The target in assay [6] is T3, Proteasome subunit beta (Trypanosoma cruzi) (UniProt O96673).
T3 sequence (whole entry): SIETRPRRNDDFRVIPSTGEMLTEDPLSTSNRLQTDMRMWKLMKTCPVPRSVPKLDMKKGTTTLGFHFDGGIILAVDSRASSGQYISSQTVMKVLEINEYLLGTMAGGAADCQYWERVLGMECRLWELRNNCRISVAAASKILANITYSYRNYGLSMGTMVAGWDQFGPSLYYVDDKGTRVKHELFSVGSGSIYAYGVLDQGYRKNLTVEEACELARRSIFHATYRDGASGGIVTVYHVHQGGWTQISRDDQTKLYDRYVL
In words: Trypanosoma cruzi proteasome chymotrypsin-like activity (TcProtChymo) assay. Note: in the data most compounds retested in dose-response had high values. The settings on record: 9.37 µM. It counts as functional.

The species entered for the next assay is Homo sapiens. In words: To identify inhibition of the IFN signalling (Jak-Stat) pathway via expression of an eGFP reporter gene under the control of an IFN-stimulated response element (ISRE) containing MxA promoter. To be noted: 30 µM. It counts as functional. A general note: Reporter assays use an easily measured gene product as a stand-in for the process of interest.

Assay [7] concerns the target T4, Tyrosyl-tRNA synthetase, putative (Trypanosoma cruzi (strain CL Brener)) (UniProt Q4DSP6).
T4 sequence (whole entry): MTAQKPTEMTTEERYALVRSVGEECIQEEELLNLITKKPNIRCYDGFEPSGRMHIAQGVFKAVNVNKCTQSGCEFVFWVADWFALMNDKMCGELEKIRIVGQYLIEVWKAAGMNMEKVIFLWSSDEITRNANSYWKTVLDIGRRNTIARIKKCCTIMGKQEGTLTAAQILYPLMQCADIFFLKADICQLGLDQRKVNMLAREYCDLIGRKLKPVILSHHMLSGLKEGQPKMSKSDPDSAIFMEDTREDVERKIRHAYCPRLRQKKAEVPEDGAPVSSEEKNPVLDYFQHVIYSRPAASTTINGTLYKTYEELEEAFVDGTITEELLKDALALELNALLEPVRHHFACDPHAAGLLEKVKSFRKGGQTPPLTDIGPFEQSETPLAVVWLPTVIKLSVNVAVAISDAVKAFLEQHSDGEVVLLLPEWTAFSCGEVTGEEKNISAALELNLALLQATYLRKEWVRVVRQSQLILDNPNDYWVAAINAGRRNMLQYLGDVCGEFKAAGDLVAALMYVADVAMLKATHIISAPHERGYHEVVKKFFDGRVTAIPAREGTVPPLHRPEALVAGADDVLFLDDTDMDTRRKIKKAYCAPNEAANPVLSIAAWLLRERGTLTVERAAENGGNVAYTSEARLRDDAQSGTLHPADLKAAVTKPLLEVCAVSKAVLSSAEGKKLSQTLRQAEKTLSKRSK
In words: Trypanosoma cruzi tyrosyl tRNA synthetase (TcYRS) _High Tyrosine SOP. Note: in the data most compounds retested in dose-response had high values. Type of assay: functional. The settings on record: 30 µM.

For assay [8], the target named is T4, Tyrosyl-tRNA synthetase, putative (Trypanosoma cruzi (strain CL Brener)). As to the kind of experiment: Trypanosoma cruzi tyrosyl tRNA synthetase (TcYRS) SOP. Type of assay: functional. The settings on record: 30 µM.
For assay [9], the target named is Chromo domain-containing protein 1 (Saccharomyces cerevisiae (strain ATCC 204508 / S288c) (Baker's yeast)) (UniProt P32657). In words: ScCHD-1 Enzyme Inhibition Assay. Note: in the data most compounds retested in dose-response had high values. Type of assay: functional. To be noted: 30 µM.
Sequence of Chromo domain-containing protein 1 (Saccharomyces cerevisiae (strain ATCC 204508 / S288c) (Baker's yeast)) (P32657 whole entry, the tested form may be a part): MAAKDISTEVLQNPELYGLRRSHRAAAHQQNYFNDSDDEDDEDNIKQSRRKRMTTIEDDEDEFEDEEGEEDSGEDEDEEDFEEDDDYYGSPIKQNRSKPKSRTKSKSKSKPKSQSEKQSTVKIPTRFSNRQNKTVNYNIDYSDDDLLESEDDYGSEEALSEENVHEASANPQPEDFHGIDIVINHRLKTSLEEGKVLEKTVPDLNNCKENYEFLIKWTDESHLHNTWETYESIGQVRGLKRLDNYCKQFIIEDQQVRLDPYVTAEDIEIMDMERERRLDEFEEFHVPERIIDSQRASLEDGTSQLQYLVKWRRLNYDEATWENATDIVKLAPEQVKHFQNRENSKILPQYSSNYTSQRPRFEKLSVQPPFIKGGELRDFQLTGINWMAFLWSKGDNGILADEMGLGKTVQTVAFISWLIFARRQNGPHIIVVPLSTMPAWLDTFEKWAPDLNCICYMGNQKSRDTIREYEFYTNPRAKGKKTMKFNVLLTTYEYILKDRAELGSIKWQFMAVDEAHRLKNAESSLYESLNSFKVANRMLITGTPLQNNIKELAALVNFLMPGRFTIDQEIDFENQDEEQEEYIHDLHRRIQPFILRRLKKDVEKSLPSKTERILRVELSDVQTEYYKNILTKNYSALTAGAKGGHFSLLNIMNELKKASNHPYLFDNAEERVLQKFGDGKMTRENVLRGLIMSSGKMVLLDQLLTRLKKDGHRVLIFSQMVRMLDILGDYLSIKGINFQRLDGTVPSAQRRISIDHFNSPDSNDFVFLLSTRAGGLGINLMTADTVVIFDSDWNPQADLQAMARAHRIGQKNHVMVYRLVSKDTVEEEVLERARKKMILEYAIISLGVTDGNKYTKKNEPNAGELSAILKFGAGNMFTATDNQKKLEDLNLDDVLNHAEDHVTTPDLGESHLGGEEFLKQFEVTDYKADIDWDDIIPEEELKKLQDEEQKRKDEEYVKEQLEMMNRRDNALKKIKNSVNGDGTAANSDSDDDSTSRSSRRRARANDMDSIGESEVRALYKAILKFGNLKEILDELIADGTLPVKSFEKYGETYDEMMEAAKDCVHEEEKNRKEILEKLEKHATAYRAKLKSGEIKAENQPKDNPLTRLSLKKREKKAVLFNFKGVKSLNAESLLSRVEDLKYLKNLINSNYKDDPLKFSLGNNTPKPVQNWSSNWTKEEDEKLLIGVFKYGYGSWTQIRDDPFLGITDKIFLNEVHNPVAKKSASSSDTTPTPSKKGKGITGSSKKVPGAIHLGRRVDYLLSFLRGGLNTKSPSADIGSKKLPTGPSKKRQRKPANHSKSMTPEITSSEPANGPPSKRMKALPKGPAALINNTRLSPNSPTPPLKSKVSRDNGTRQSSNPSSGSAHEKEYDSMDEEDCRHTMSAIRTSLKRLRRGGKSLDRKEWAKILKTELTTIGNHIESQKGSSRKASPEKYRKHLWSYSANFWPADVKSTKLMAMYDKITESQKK

Sequence of Protein translocase subunit SecA (Escherichia coli (strain K12)) (P10408 whole entry): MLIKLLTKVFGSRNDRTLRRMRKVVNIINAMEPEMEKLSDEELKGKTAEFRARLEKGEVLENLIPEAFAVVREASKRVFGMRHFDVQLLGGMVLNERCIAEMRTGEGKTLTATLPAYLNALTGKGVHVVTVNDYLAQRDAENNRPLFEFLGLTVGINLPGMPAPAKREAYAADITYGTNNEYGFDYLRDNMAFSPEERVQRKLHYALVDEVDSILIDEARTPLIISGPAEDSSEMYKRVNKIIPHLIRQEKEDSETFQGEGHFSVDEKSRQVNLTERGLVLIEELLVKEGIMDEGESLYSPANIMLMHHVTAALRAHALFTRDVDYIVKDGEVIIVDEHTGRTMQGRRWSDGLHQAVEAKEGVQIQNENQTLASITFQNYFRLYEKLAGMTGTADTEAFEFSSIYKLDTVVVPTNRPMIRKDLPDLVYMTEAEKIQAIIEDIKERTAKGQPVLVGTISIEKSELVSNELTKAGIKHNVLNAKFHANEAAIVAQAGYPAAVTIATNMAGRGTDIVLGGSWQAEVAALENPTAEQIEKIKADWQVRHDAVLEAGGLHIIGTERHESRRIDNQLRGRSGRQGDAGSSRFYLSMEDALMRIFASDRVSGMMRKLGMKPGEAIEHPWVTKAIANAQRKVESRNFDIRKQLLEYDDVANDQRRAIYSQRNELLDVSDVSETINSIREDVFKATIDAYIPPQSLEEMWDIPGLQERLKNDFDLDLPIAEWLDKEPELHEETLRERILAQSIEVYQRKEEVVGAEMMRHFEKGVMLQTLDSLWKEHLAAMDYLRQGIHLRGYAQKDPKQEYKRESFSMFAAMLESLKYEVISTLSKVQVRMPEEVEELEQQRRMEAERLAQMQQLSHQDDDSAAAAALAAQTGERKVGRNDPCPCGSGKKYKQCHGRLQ
Sequence of Sialic acid-binding Ig-like lectin 9 (Homo sapiens) (Q9Y336 whole entry): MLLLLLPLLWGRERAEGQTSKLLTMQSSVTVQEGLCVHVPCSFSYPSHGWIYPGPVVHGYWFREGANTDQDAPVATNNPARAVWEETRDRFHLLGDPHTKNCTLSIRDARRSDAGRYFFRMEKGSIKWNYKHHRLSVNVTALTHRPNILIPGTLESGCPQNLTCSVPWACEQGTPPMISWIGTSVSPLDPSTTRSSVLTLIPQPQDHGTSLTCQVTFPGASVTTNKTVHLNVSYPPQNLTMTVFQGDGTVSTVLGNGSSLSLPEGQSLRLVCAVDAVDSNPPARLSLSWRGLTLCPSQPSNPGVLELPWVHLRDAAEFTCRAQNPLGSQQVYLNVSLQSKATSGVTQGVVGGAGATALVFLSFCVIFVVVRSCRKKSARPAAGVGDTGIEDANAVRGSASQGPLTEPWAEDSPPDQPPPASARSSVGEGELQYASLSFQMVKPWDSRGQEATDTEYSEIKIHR

As to `CCS(=O)(=O)c1ccc(N2CCC(NC(=O)CCC(C)C)CC2)cc1`, the Percent Effect in [1] was -1.62%; in assay [2], 10.7%; in assay [3] it was -6.1%; in assay [4] it was 12.2%; in the assay on Trypanosoma cruzi it was 6.13%; in [5], 16.1%. Besides, the Percent Effect in assay [6] was 6.8%; in the assay listed under Homo sapiens it was 27.1%; in assay [7], 6.01%; in [8] it was 8.64%; in [9], -4.64%.
In the case of `COC(=O)CN1CC(c2nc(Cc3ccccc3)no2)C1`, the Percent Effect is -5.1% in assay [1]; 13.7% in assay [2]; -3.81% in assay [3]; 14.3% in assay [4]; 2.35% in the assay on Trypanosoma cruzi; 2.27% in [5]. Further, the Percent Effect was 11.9% in assay [6]; 12.4% in the assay listed under Homo sapiens; 8.6% in [7]; 15% in assay [8]; -6.9% in assay [9].
`CN(C)C(=O)Cc1nc(CN2CCCCC2Cn2cccn2)cs1` (stereo unspecified): the Percent Effect was -2.18% in assay [1]; -2.63% in [2]; 87.3% in assay [3]; -6.24% in assay [4]; 1.07% with Trypanosoma cruzi; -2.37% in [5]. Moreover, the Percent Effect is 12.8% in [6]; 9.75% in the assay listed under Homo sapiens; 1.06% in assay [7]; -5.2% in assay [8]; -0.00308% in assay [9].
`CNC(=O)CS(=O)(=O)Cc1coc(-c2ccc(OC)cc2)n1`: the Percent Effect in assay [1] is -3.22%; in [2], 2.7%; in [3], -2.86%; in assay [4] it was -2.16%; with Trypanosoma cruzi it was -1.35%; in assay [5], -1.91%. In addition, the Percent Effect in [6] was 12.8%; in the assay filed under Homo sapiens, 7.16%; in [7], 2.65%; in assay [8], -4.88%; in [9], -2.91%.
`CCOC(=O)CN1CCC(C(=O)c2cc(F)ccc2F)CC1`: the Percent Effect in [1] was -9.27%; in assay [2], -5.26%; in assay [3] it was -10.9%; in assay [4], 11.4%; with Trypanosoma cruzi, 12.4%; in [5] it was -1.53%. Moreover, the Percent Effect in assay [6] was 4.01%; in the assay filed under Homo sapiens it was 2.26%; in assay [7] it was 5.39%; in assay [8], 7.32%; in assay [9] it was -11.5%.
For the compound `CCS(=O)(=O)CCn1ccc(NC(=O)CCc2cccc(C)c2)n1`, the Percent Effect was -1.95% in assay [1]; 5.41% in assay [2]; 2.06% in assay [3]; -5.21% in [4]; -3.91% in the assay on Trypanosoma cruzi; -2.08% in [5]. Besides, the Percent Effect in [6] is 11.8%; in the assay filed under Homo sapiens, 5.07%; in assay [7], 9.9%; in assay [8] it was 13.4%; in assay [9], 4.48%.
As to `Cc1ccc(C(C)NC(=O)Nc2ccccc2CN2CCOCC2)o1` (stereo unspecified), the Percent Effect is -5.3% in [1]; 5.41% in assay [2]; -1.54% in [3]; 9.05% in [4]; -2.64% with Trypanosoma cruzi; -5.21% in assay [5]. The Percent Effect was 9.19% in assay [6]; -2.32% in the assay filed under Homo sapiens; 7.53% in [7]; 8.64% in assay [8]; -0.483% in assay [9].
For `O=C(CCNc1ncccn1)N1CCCC(n2ccnc2)C1` (stereo unspecified), the Percent Effect in assay [1] is -7.87%; in assay [2], 6.33%; in assay [3], 7.8%; in assay [4], -0.356%; in the assay with Trypanosoma cruzi, -2.77%; in [5], 0.645%. Further, the Percent Effect in assay [6] is 9.78%; in the assay filed under Homo sapiens it was 12%; in assay [7], 8.33%; in [8], 15.2%; in assay [9] it was -20.9%.
`O=C(c1ccc[nH]1)N1CCCC(c2cc(C(F)(F)F)[nH]n2)C1` (stereo unspecified): the Percent Effect was -5.38% in [1]; -10.5% in assay [2]; 1.16% in assay [3]; 17.4% in assay [4]; -4.39% with Trypanosoma cruzi; -1.08% in [5]. For the same compound, the Percent Effect is -0.0846% in [6]; 35.6% in the assay filed under Homo sapiens; 3.45% in assay [7]; 6.17% in [8]; -3.1% in assay [9].
For `Cc1ncc(CNC(=O)N(C)C2CCN(c3ccccc3)C2=O)s1` (stereo unspecified), the Percent Effect was -4.68% in assay [1]; 5.26% in assay [2]; 1.78% in [3]; -2.39% in assay [4]; -4.51% with Trypanosoma cruzi; 3.45% in [5]. The Percent Effect is 4.51% in assay [6]; 15.1% in the assay listed under Homo sapiens; 2.45% in [7]; 0% in assay [8]; -3.16% in assay [9].
As to `Cc1nnc(N2CCC(CNC(=O)OC(C)(C)C)CC2)c(C#N)c1C`, the Percent Effect in assay [1] is -4.74%; in assay [2], 7.79%; in assay [3], -1.74%; in assay [4], -8.54%; in the assay with Trypanosoma cruzi, 1.47%; in assay [5] it was -0.21%. Also, the Percent Effect in assay [6] was 7.2%; in the assay filed under Homo sapiens, 26.6%; in assay [7] it was 2.86%; in [8], 11.8%; in assay [9] it was -16.5%.
